The source of these data is PubChem BioAssay (NCI).

The structures appear in SMILES notation. This is part of a sample that, as a whole, favours compounds with a hit. Of some 83,000 tested, about 20% had one in any assay.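 Single-concentration screen, 48 h exposure, 96-well plates. Endpoint: percent growth. Below 10 = active.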 Values without a mark were called inactive. The source made the active and inactive calls.

The test system of this assay is MDA-MB-468 breast. Put plainly: NCI-60 one-dose screen, 48 h (100 = growth as untreated, 0 = no growth, -100 = all killed). The note with it: 10 µM unless noted.
As to `COc1cc(/C=C/C(=O)c2cc(-c3ccccc3)ccc2O)cc(OC)c1OC`, the growth is 58.3%.
Regarding `Clc1ccc(Cc2nnc3sc(-c4cccnc4)nn23)cc1`, the growth was 94.2%.
For `O=C(Cc1ccccc1)NNc1nc(Cl)nc(N2CCN(C(c3ccccc3)c3ccccc3)CC2)n1`, the growth is 38.2%.
With `CCOC(=O)C1=NN(c2ccccc2)C(=O)/C1=C\N1C(=O)CC(=O)NC1=S`, the growth is 114%.
As for `Cc1nc2oc3ccccc3c(=O)c2cc1C(=O)NCc1ccccc1`, the growth is 89.2%.
Turning to `CN(C)C(=O)c1cc2cnc(Nc3ccc(-c4csc5c(=O)cc(N6CCNCC6)oc45)cc3)nc2n1C1CCCC1`, the growth was 19.6%.
Under `COc1cccc(/C=N/NC(=O)c2ccccc2N2CCCC2)c1O` stands 0.775% (active); under `CNCCCn1c2c(c3ccc(F)cc3c1=O)C(=O)c1cc(OC)cnc1-2`, -47.6% (active).
For `CN1CCc2cccc3c2C1Cc1ccc(O)c(O)c1-3` (centres undefined), the growth was 0.652% (active).
For `COc1ccc(-c2cc(C(=O)Nc3nc4cc(C)c(C)cc4s3)nc3cc(-c4ccccc4)nn23)cc1OC`, the growth is 109%.
Consider `O=S(=O)(Oc1ccc(Br)cc1)c1ccc(Cl)cc1`, for which the growth is 105%.
Turning to `CC(C)(C)c1cc(Br)cc(C(C)(C)C)c1O`, the growth is 110%.
Take `C=CN(C(=O)N1CCN(c2cc3c(cc2F)c(=O)c(C(=O)O)cn3C2CC2)CC1)c1nc(-c2ccccc2)cs1`: the growth was 100%.
As to `CC1=C(C)C(=O)C(Nc2cccc(C)c2)=C(Br)C1=O`, the growth was -43.1% (active).
As to `CC(C)(C)OC(=O)CC(S(=O)(=O)c1ccccc1)S(=O)(=O)c1ccccc1`, the growth was -23.7% (active).
On to `CC(=O)c1ccc(NC(=O)COc2ccc(C3SCC(=O)N3c3ccc(Br)cc3)cc2)cc1` (centres undefined), for which the growth is 92%.
`O=C(N[C@@H]1CCCc2ccccc21)[C@H](CCC(=O)N1CCN(C2CCCCC2)CC1)N1C(=O)[C@@H](N2C(=O)OC[C@@H]2c2ccccc2)[C@H]1/C=C/c1ccccc1`: the growth is -34.6% (active).
As to `CC(=O)ON1CCCC(P(=O)(OCCSC(=O)C(C)(C)C)OCCSC(=O)C(C)(C)C)C1=O` (centres undefined), the growth is 32%.
Under `O=C(NCc1cccnc1)c1cc(-c2csc3c(=O)cc(N4CCOCC4)oc23)cc2c1OCCO2` stands 10.7%; under `c1cc(C2CCCCC2)ccc1OCCCCCCN1CCNCC1`, 1.63% (active); under `COc1ccc(CN2c3ccccc3Oc3ccccc32)cc1O`, 6.51% (active).
`CCCCCc1ccc(S(=O)(=O)Nc2cc(-c3csc(N)n3)ccc2OC)cc1`: the growth is 78.7%.
Turning to `COc1cc2oc(-c3cccc(NC(=O)c4cc(NC(=O)[C@H](C)NC(=O)OC(C)(C)C)ccc4C)c3)cc(=O)c2c(OC)c1OC`, the growth was 84.3%.
Take `CC(=O)Nc1nccs1`: the growth was 107%.
For the compound `COc1cc(/C=C/c2cc(/C=C/c3ccc(O)c(OC)c3)n(-c3ccc(Cl)cc3)c(=O)n2)ccc1O`, the growth was 76.4%.
With `Cc1nc(N)nc(N[C@@H](C)c2nc3cccc(NCc4ccc(C(=O)NO)cc4)c3c(=O)n2-c2ccccc2)n1`, the growth was -5.1% (active).
Under `CN1CCN(Cc2ccc(NC(=O)c3cncc(C#Cc4cnc5ccc(N6CCOCC6)nn45)c3)cc2C(F)(F)F)CC1` stands -70.8% (active); under `Cc1ccc2nc3c(nc2c1)-c1cccc2cccc-3c12`, 48.1%; under `CCc1cccc(C)c1NC(=O)c1sc2nc3c(cc2c1N)CCCCC3`, 10.8%.
On to `COc1ccc(C(=O)CCC(=O)O)cc1`, for which the growth was 48%.
For `COc1ccc2c(c1)CC=C1[C@@H]2CC[C@]2(C)C(=O)/C(=N/O)C[C@@H]12`, the growth was 63.2%.
Under `CCCCCCNC(=O)Oc1ccc(/C(=C(/C)c2ccc(OC)cc2)c2ccc(OCCN3CCCC3)cc2)cc1` stands 87.1%; under `O=C(/C=C/c1ccc(Cl)cc1)c1ccccc1`, 89.7%; under `CCOC(=O)c1nnn(Cc2cc(=O)oc3c2ccc2ccccc23)c1C`, 103%.
The result for `CC[C@]12C=CCN3CC[C@@]4(c5cc(NC(=O)CCC(=O)O[C@H]6CC[C@H]7[C@@H]8CCC9=CC(=O)CC[C@@H]9[C@H]8CC[C@]67C)c(OC)cc5N(C)[C@H]4[C@@](O)(C(=O)OC)[C@@H]1OC(C)=O)[C@@H]32` reads 51.9%; that for `CC(=O)N1N=C(c2cccc(-n3cccc3)c2)CC1c1cccc(F)c1` (centres undefined), 90.4%; that for `Cn1ccnc1C(=O)/C=C/c1ccc(CNC(=O)c2ccc(F)cc2)cc1`, -29.1% (active).
With `COc1ccc(-c2cc(-c3cc(OC)c(OC)c(OC)c3)c(C#N)c(=O)n2CCCCC(=O)O)cc1`, the growth was 109%.
Turning to `Nc1nc(-c2cccc([N+](=O)[O-])c2)c(N=Nc2ccc([N+](=O)[O-])cc2Cl)s1`, the growth was -10.7% (active).
